Results as given in PubChem BioAssay AID774 (SRMLSC, 2007).
Out of some 65,000 compounds screened, about 15 (0.02%) were called active.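 Rule for the calls: active = single-dose screening hits from any of four coupled enzyme assays that gave an IC50 when retested across doses; inconclusive = no clear call, values can overlap the other calls; inactive = the rest.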 A selection follows.

Test: inhibitors of PK/LDH coupling enzymes, profiling panel, artefact control, biochemical, MLSMR library (AID 774);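 note: the DPM-DC format reads NADH fluorescence rather than 340 nm absorbance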
Details: coupled PK/LDH NADH assays, four targets; at 10 µM; hits give high values

inhibition, inactive:
COc1cc(OC)cc(C(=O)Nc2ccc(-c3nc4ccccc4o3)c(O)c2)c1 9%, CC1(C)C(=O)Nc2ccccc2N1C(=O)COC(=O)Cn1cnc2ccccc2c1=O 11%, CC1CCCCC1NC(=O)CCS(=O)(=O)c1cccc2nonc12 (configuration not stated) 2%, c1csc(CN2CCN(Cc3cccs3)C2c2cccs2)c1 5%, O=C(CSc1nnc(Cc2ccccc2)n1-c1ccccc1)N1CCOCC1 5%, CCc1c(O)nc(SCC(=O)N2CCCCC2)n(-c2ccccc2C)c1=O 11%, O=C(NC1CCN(Cc2ccccc2)CC1)c1ccccc1F 1%, Cc1ccc(NC(=O)c2cc(-c3ccc(C)o3)nc3ccccc23)nc1 5%, CCOC(=O)C1CCN(C(=O)Cc2c(C(=O)O)[nH]c3ccccc23)CC1 1%, Cc1ccn2cc(C(=O)NC3CCN(Cc4ccccc4)CC3)nc2c1 4%, CC1Cc2ccccc2N1C(=O)CSc1nc2ccccc2o1 (configuration not stated) 4%, COC(=O)CN(c1cccc(C(C)=O)c1)S(C)(=O)=O 6%, C[N+](C)(C)CCOP(=O)([O-])OC[C@H](O)CO 2%, COc1ccc(OC)c(C(=O)c2coc3ccc(OC)cc23)c1 0%, Cc1cc(C)nc(NC2=NCC(=O)N2c2ccc(Cl)cc2)n1 2%, Nc1ccc(-n2nncc2-c2ccco2)cc1 3%, CCOC(=O)CSc1nnc(CNC(=O)c2ccco2)n1-c1ccc(F)cc1 5%, CCOC(=O)C1C(=O)NC(N2CCN(c3ccccc3)CC2)=NC1c1ccco1 (configuration not stated) 7%, O=C(O)C1CCCN1S(=O)(=O)c1ccc2c(c1)CCC2 (configuration not stated) 8%, CNC(=O)n1ccc(C(=O)N2CCCCC2)n1 2%, Cc1ccc(-c2ccc(=O)n(CC(=O)NCCCN3CCCCC3)n2)cc1 8%, CN(Cc1ccccc1)c1nc2c(c(=O)[nH]c(=O)n2C)n1CCSc1nc2ccccc2[nH]1 4%, COC(=O)C(C)N(C#N)c1nc(C)nc(C)n1 (configuration not stated) 9%, CCOc1ccc(NC(=O)Nc2ccc(N(C)C(C)=O)cc2)cc1 4%, CC(c1ccco1)N(C(=O)c1ccc(S(=O)(=O)N2CCCCC2)cc1)c1ccccn1 (configuration not stated) 1%, Cc1ccc(-c2nc(COC(=O)c3c(C)noc3C)cs2)cc1 7%, COc1ccc(OCc2cccc(C(=O)N3CCCC3)c2)cc1 9%, CCOC(=O)N1CCN(C(=O)c2ccc(CN(c3ccc(C)c(C)c3)S(C)(=O)=O)cc2)CC1 2%, CCOC(=O)N1CCN(C(=O)COc2ccc(Br)cc2)CC1 5%, COc1ccccc1C(=O)N1CCN=C1SCc1cccnc1 2%, Cn1c(=O)[nH]c(=O)c2c1nc(CN(Cc1ccccc1)Cc1ccccc1)n2CCN1CCOCC1 0%, CCOC(=O)c1nnn(-c2nc(OC)nc(N(C)C)n2)c1-c1ccccc1 6%, O=C(CSc1nc2ccccc2o1)N1CCN(c2ccc(Cl)cc2)CC1 3%, CCOC(=O)N1CCN(C(=O)CN(C2CCCCC2)S(C)(=O)=O)CC1 3%, O=C(C1CCN(CC2CCCCC2)CC1)N1CCCC1 17%, O=C(CS(=O)(=O)c1cn(Cc2ccc(Cl)cc2)c2ccccc12)N1CCOCC1 1%, CC1CN(c2cc(=O)n(-c3cccc(Br)c3)c(=O)[nH]2)CC(C)O1 (configuration not stated) 2%, OC(COc1cccc(OCC(O)CN2CCCC2)c1)CN1CCCC1 (configuration not stated) 3%, COc1ccc(C2CC(c3ccc(C)cc3)Nc3nc(N)nn32)cc1 (configuration not stated) 1%, CCOc1ccc(-c2nnn(CC(=O)N3CCN(c4ccc(F)cc4)CC3)n2)cc1OCC 1%, COc1ccccc1Cc1nc(-c2ccc(C)cc2)no1 1%, Cc1cc(=O)[nH]c(=S)[nH]1 0%, COc1ccccc1C1/C(=C(/O)c2ccc(OC(C)C)cc2)C(=O)C(=O)N1c1cc(C)on1 (configuration not stated) 5%, OCCCNC(c1ccccc1)c1ccc(O)cc1 (configuration not stated) 6%, Cc1cc(C(F)(F)F)nn1CC(=O)N1CCCC1 2%, CCOC(=O)Cn1c(SC)nc2sc3c(c2c1=O)CC(C)(C)OC3 4%, COCCNC(=O)c1ccccc1-c1nc(-c2ccccc2Cl)no1 4%, Cc1nc(CNS(=O)(=O)c2cccnc2)cs1 5%, Cc1cc(C)nc(N(C#N)CC(=O)Nc2ccccc2)n1 7%, COc1ccc(-c2noc(CN(C)S(=O)(=O)c3ccc(C)cc3)n2)cc1 6%, CN1CCN(S(=O)(=O)c2ccc(NC(=O)c3ccco3)cc2)CC1 2%, CCOc1ccc(CN(Cc2ccco2)C(c2cccs2)c2nnnn2C(C)(C)C)cc1 (configuration not stated) 1%, CCOC(=O)c1ccc(N2C(=O)CC(N3CC(C)OC(C)C3)C2=O)cc1 (configuration not stated) 3%, CC(=O)Nc1ccc(S(=O)(=O)N2CCN(C3CCCCCCC3)CC2)cc1 6%, CC(C)(C)c1ccc(C(=O)NCCC(=O)NCc2ccco2)cc1 6%, CCSC1(SCC)N=C(N)C2(C#N)C(c3ccccc3)NC(C)=CC12C#N (configuration not stated) 1%, COc1ccccc1-n1nnnc1S(=O)(=O)Cc1ccc(Cl)cc1 5%, Cc1noc(C)c1S(=O)(=O)N(CC(=O)Nc1ccc2c(c1)OCCO2)c1ccc(C(C)C)cc1 8%, CCCCOC(=O)c1[nH]c(C)c(C(=O)OC)c1C 1%, CC(Oc1ccc(Cl)cc1)C(=O)Nc1ncccn1 (configuration not stated) 5%, Cc1noc(C)c1CSc1nc2cc(S(=O)(=O)N3CCOCC3)ccc2o1 4%, O=C1CCC(=O)N1CCOP1(=O)COc2ccccc2OC1 4%, O=C(NCc1ccc2c(c1)OCO2)c1cc2c(s1)CS(=O)(=O)C2 6%, CCCOP(=O)(c1ccc(N(C)C)cc1)C(O)c1cc(OC)c(OC)c(OC)c1 (configuration not stated) 2%, CSc1nc(C)nc2c1c(=O)n(C)c(=O)n2C 5%, Cc1nc(NCc2ccccc2)c(C(N)=O)c2c1COC(C)(C)C2 11%, CCN(CC)CCNC(=O)C1c2ccccc2C(=O)N(C)C1c1cn(C)c2ccccc12 (configuration not stated) 6%, CCOc1cc(C(=O)N2CCc3cc(OC)c(OC)cc3C2)ccc1OC(F)F 7%, Cc1cc(N2CCCC2)n2nc(C)c(-c3ccccc3)c2n1 8%, CSCCC(NC(N)=O)C(=O)N(C)CC(=O)Nc1ccc(C)cc1 (configuration not stated) 8%, CC(NCCO)C(=O)C12CC3CC(CC(C3)C1)C2 (configuration not stated) 4%, O=P(O)(CP(=O)(c1ccccc1)c1ccccc1)c1ccccc1 6%, COC(=O)c1cc(NC(=O)CN2CCC(C(N)=O)(N3CCCCC3)CC2)cc(C(=O)OC)c1 4%, ON=C1/C(=N\O)CC2(C/C1=N/O)OCCO2 2%, CCc1ccccc1NC(=O)CSc1nnc([C@@H](NC(=O)OC(C)(C)C)C(C)CC)o1 (some centres not stated) 5%, COc1ccc(-n2ncc3c(N4CCc5ccccc54)ncnc32)cc1 6%, CCOc1ccc(S(=O)(=O)N(CC(=O)O)c2ccccc2)cc1 1%, CCOc1cccc(NC(=O)CC#N)c1 6%, COC(=O)c1sccc1NC(=O)c1csc2c1CCCC2 5%, CCOC(=O)CNC(=O)CSc1nnc(COc2ccc(Cl)cc2)n1CC 8%, N#Cc1ccc(OCCN2C(=O)NC3(CCSC3)C2=O)cc1 (configuration not stated) 14%, CS(=O)(=O)N(Cc1nc2sc3c(c2c(=O)[nH]1)CCCC3)C1CCCCC1 3%, CCn1nc(NC(=O)c2ccco2)c2cc3ccc(C)cc3nc21 9%, N#CC(C(=O)c1ccc(S(=O)(=O)N2CCCCCC2)cc1)c1nc2ccccc2[nH]1 (configuration not stated) 8%, CC(=O)N(Cc1cccs1)C1CCOC(C)(C)C1 (configuration not stated) 5%, CCn1c(NCCc2ccc(OC)c(OC)c2)nc2c1c(=O)n(C)c(=O)n2C 7%, Nc1nc(SCCOc2ccccc2)n[nH]1 1%, N#C/C=C\Oc1ccc(Cl)cc1N 7%, Cc1nnc(NC(=O)CSc2nccn2-c2cccc(C)c2C)s1 5%, O=C(NCc1ccco1)c1cc2sccc2n1Cc1ccc(F)cc1 5%, CCOc1ccc(-c2cn(S(=O)(=O)c3cccc4nsnc34)nc2N)cc1 5%, O=C(CCn1c(=O)[nH]c2ccccc2c1=O)NCCCN1CCN(c2cccc(Cl)c2)CC1 1%, CC1=CC(C)(C)N(C(=O)CSc2nccn2C)c2cc(C)ccc21 0%, O=C(O)CCSc1nnc(-c2ccccc2)n1-c1ccccc1 4%, CSc1nnc(CNC(=O)c2ccccc2)n1-c1ccc(F)cc1 0%, CC(NC(=O)Nc1ccccc1)c1ccccc1 (configuration not stated) 10%, CC(=O)c1cc(C#N)c(SCC(=O)C(C)(C)C)nc1C 1%, COc1cccc(NC(=O)Nc2nnc(N3CCCCC3C)s2)c1 (configuration not stated) 7%, CCCn1cc(SCC(N)=O)c2ccccc21 1%, COc1ccc(S(=O)(=O)N2CCC(C(=O)N3CCc4ccccc4C3)CC2)cc1OC 2%, CCOC(=O)N1CCC(O)(c2cc(C)c(C)cc2C)CC1 3%, O=C(CNS(=O)(=O)c1ccc(Br)s1)NCc1ccc2c(c1)OCO2 5%
